Data taken from PubChem BioAssay (NCATS).
Inconclusive results are not listed. Entries that show only a call come without a potency. Active and inactive are the calls of the source. Calls follow the shape of the dose curve; as a rule, active = well fitted inhibition curve with a large enough effect; inconclusive = small, poorly fitted or top-dose-only effect; inactive = flat fitted curve, though single readings scatter.

Assay: P-glycoprotein substrates identified in KB-8-5-11 adenocarcinoma cell line, qHTS therapeutic library screen (AID 1346987); also: nearly all actives have a fitted effect of over 65% in size
Conditions: KB-8-5-11 (P-gp overexpressing) viability, CellTiter-Glo, 72 h; series mostly up to 44.5 µM
Outline: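 KB-8-5-11: colchicine-selected sub-line of KB-3-1 over-expressing P-gp; assay medium lacked colchicine. 72 h drug exposure at 37 degree C, CellTiter-Glo.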
Potency is read from the fitted curve at half-maximal effect.

Structure (SMILES)	Potency
O=C(Cc1c(F)cccc1F)Nc1cc(OCc2ccc(Cl)cc2)ccn1	inactive
CCC(=O)Oc1ccc2c(c1)CC[C@@H]1[C@@H]2CC[C@]2(C)[C@@H](OC(=O)CC)CC[C@@H]12	10.3 µM (active)
CCOC(=O)COc1ccc2c(C)c(CCN(CC)CC)c(=O)oc2c1	inactive
O=C(Nc1nc2cc(C(F)(F)F)cc(NC3CC3)n2n1)c1cccnc1	2.91 µM (active)
CC(=O)OCC(=O)[C@@]12O[C@@H]1C[C@H]1[C@@H]3CC=C4C[C@@H](O)CC[C@]4(C)[C@H]3CC[C@@]12C	inactive
C=CS(=O)(=O)O	inactive
CO[C@@H]1[C@@H](O[C@@H]2O[C@H](C)[C@@H](O[C@H]3C[C@@](C)(O)[C@@H](OC(=O)CC(C)C)[C@H](C)O3)[C@H](N(C)C)[C@H]2O)[C@@H](CC=O)C[C@@H](C)[C@@H](O)/C=C/C=C/C[C@@H](C)OC(=O)C[C@H]1O	inactive
COc1ccc(C(=O)O[C@H]2C=COC=C3C=C4C(=O)N(C)C(=S)C(=O)N4[C@@H]32)cc1Oc1cc(C=O)ccc1O	inactive
N#Cc1cc(C2=Nc3ccc(Br)cc3NC(=O)C2)ccn1	inactive
O=C(Nc1nnc(-c2ccc3c(c2)OCCO3)o1)C1CCCCC1	inactive
COc1cc(/C=N\NC(=O)c2ccc3c(c2)OCO3)ccc1OCc1ccccc1	inactive
C=C(C(=O)OC)[C@@H]1CC=C2C=CC(=O)[C@H](C)[C@@]2(C)C1	inactive
O=C(Nc1cccc2cccnc12)c1ccc(N2C(=O)[C@@H]3C4C=CC(C4)[C@@H]3C2=O)cc1	inactive
